Experiment [1] in a line: resazurin metabolic signal in HepG2 cells – cell-based, resazurin fluorescence, 24 h, PK04 Diversity Set, profiling panel (AID 1172). The conditions noted are these: HepG2 viability, higher = more signal. A general note: The colour change of resazurin is a common sign of viable cells or microbes.
A short description of experiment [2]: budding yeast growth changes without added modifier – OD600, strain BY4716, 24 h, basal condition, primary screen (AID 1173). The following applies: S. cerevisiae BY4716 growth, OD600, 24 h; higher = more signal, called active from +8 up or from −8 down.
Experiment [3] in a line: viability profiling in MM1S myeloma cells – cell-based, resazurin fluorescence, basal, 24 h, PK04 Diversity Set, profiling panel (AID 1174). The conditions noted are these: higher = more signal, called active from +8 up or from −8 down.
Experiment [4] has as its target Dihydroorotate dehydrogenase (quinone), mitochondrial (Plasmodium falciparum (isolate 3D7)) (UniProt Q08210). As to the kind of experiment: inhibition of P. falciparum DHODH – biochemical, C-terminal His tag, absorbance 600 nm, primary screen (AID 1175).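 Further: recombinant parasite enzyme with a five histidine tag at its C terminus.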 The following applies: PfDHODH enzyme, DCIP absorbance 600 nm; higher = more signal, called active from +8 up or from −8 down.

A short description of experiment [5]: inhibition of PAO1 biofilm formation – strain PAO1, LB-PBS medium, absorbance 600 nm, primary screen (AID 1176). The following applies: P. aeruginosa PAO1 growth/biofilm, A600, 12 h; higher = more signal.
The nature of experiment [6]: growth modulation of vineyard yeast isolate – strain RM11-1a, OD600, basal, 24 h, primary screen (AID 1177).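 Further: cultures grown under basal conditions with no added stressor.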 The following applies: S. cerevisiae RM11-1a growth, OD600, 24 h; higher = more signal, called active from +8 up or from −8 down.
Experiment [7] is described as follows: growth of efflux-deficient E. coli DRC39 – strain DRC39, OD650, 24 h, E. coli filamentation inducers, primary screen (AID 1178).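 Further: growth measured as culture turbidity by optical density at 650 nm.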 The following applies: E. coli DRC39 acrAB, higher = more signal, called active from +8 up or from −8 down.
Experiment [8] can be described thus: growth of efflux-deficient E. coli DRC39 – strain DRC39, OD650, 48 h, E. coli filamentation inducers, primary screen (AID 1179).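 Further: screen aims at cell division blockers that make cells filament.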 The following applies: E. coli DRC39 delta-acrAB growth, higher = more signal, called active from +8 up or from −8 down.
A short description of experiment [9]: viability profiling in RPMI8226 myeloma cells – cell-based, resazurin fluorescence, basal, 24 h, PK04 Diversity Set, profiling panel (AID 1180).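 Further: RPMI8826 multiple myeloma cell line at 5000 cells per well.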 The following applies: higher = more signal.
Experiment [10] addresses E3 ubiquitin-protein ligase XIAP (Homo sapiens) (UniProt P98170). Nature of the experiment: small molecules binding XIAP protein – biophysical, small-molecule microarray, fluorescence 635 nm, primary screen (AID 1181).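 Further: score merges 667 nm emission and signal to noise over triplicate slides.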 The following applies: higher = more signal.
The test system of experiment [11] is XIP peptide (Xip251-270) binding. Nature of the experiment: XIP fragment 251-270 binding compounds – biochemical, small-molecule microarray, fluorescence 635/667 nm, 0.1 µg/mL protein, primary screen (AID 1182). The conditions noted are these: fluorescent protein binding, 635 nm, higher = more signal, called active from +8 up or from −8 down.
The subject of experiment [12] is XIP peptide (Xip251-270). Nature of the experiment: compounds binding XIP fragment 251-270 – biochemical, small-molecule microarray, fluorescence 635/667 nm, 0.5 µg/mL protein, primary screen (AID 1183). The conditions noted are these: fluorescence 635 nm, higher = more signal.
The nature of experiment [13]: blood-stage malaria parasite viability loss – strain 3D7, DAPI fluorescence, 100 nL, primary screen (AID 1184).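 Further: parasites grown inside human red blood cells in medium with human serum.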 The conditions noted are these: P. falciparum 3D7 growth, 3 d, higher = more signal.
For experiment [14], the target named is Homeobox protein Hox-A13 (Mus musculus) (UniProt Q62424). Nature of the experiment: disruptors of Hoxa13 oligonucleotide interaction – biochemical, fluorescence polarization, labeled oligonucleotide, primary screen (AID 1185). The conditions noted are these: Hoxa13:DNA binding, 15 min, higher = more signal, called active from +8 up or from −8 down. (In general: Polarisation of emitted light reports the rotation of a fluorescent probe.)
Sequence of Homeobox protein Hox-A13 (Mus musculus) (Q62424 whole entry, looked up): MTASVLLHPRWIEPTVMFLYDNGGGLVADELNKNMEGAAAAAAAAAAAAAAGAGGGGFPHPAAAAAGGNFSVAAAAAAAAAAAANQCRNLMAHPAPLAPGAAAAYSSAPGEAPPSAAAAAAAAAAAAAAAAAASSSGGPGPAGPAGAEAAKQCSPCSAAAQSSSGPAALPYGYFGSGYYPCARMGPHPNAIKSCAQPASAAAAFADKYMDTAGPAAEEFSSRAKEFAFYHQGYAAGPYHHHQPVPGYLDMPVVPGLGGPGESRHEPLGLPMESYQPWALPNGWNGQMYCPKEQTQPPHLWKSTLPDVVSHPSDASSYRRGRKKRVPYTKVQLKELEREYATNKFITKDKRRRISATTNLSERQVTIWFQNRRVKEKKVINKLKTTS

The nature of experiment [15]: blockers of DNA damage checkpoint Chk1 activation – imaging, HeLa, hydroxyurea, phospho-Chk1 antibody, percent positive cells, primary screen (AID 1186). The conditions noted are these: hydroxyurea-induced phospho-Chk1 immunofluorescence imaging, higher = more signal.
Experiment [16] in a line: blockers of DNA damage checkpoint Chk1 activation – imaging, HeLa, hydroxyurea, phospho-Chk1 nuclear intensity, primary screen (AID 1187). The following applies: hydroxyurea-induced phospho-Chk1 immunofluorescence imaging, higher = more signal.

Activity calls are given as the source filed them. Unless noted, how the calls were made is not given here.

Sequence of Dihydroorotate dehydrogenase (quinone), mitochondrial (Plasmodium falciparum (isolate 3D7)) (Q08210 whole entry, looked up): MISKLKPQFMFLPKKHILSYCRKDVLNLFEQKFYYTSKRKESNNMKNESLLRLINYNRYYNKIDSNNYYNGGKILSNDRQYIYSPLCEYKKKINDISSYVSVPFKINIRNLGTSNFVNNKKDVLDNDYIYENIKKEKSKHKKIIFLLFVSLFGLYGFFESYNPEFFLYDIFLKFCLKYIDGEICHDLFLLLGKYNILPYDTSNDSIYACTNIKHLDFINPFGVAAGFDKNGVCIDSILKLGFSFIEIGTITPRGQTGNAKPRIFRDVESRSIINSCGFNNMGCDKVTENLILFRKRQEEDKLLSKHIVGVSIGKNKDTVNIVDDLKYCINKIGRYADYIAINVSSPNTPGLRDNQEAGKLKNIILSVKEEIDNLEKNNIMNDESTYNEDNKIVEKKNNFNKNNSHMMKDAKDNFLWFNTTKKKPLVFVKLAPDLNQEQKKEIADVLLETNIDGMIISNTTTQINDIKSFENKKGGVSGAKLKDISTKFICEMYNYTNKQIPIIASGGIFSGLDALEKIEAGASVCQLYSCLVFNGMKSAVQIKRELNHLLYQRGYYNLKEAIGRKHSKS
Sequence of E3 ubiquitin-protein ligase XIAP (Homo sapiens) (P98170 whole entry, looked up, the tested form may be a part): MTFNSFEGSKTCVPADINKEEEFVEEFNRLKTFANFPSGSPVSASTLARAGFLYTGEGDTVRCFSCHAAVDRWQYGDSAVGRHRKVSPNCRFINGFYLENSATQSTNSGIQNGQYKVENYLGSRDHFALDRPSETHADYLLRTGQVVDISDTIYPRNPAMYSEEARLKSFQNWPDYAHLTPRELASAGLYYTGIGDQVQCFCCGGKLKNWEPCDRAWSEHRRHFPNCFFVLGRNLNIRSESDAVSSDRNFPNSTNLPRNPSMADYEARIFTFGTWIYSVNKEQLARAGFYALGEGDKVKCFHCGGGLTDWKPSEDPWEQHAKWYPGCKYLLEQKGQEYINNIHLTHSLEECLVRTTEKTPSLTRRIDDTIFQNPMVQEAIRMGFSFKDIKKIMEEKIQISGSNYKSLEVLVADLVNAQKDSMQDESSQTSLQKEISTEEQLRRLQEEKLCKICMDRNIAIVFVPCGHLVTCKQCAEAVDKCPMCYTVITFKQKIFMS

With `O=C1O[C@@H](c2ccccc2)[C@@H](c2ccccc2)N2[C@@H](c3ccccc3OCCO)[C@]3(C(=O)Nc4ccc(C#CCCO)cc43)[C@@H](C(=O)N3CCN(c4ncccn4)CC3)[C@H]12`, the z-score in [1] is 0.261; in [2], 1.73 (inactive); in experiment [3], -0.901 (inactive); in experiment [5], 0.393 (inactive); in experiment [6] it was 2.47 (inactive); in experiment [7], 0.245 (inactive). The z-score in [8] was -0.289 (inactive); in experiment [9], -1.7; in [13] it was -2.05; in experiment [14], -1.33 (inactive); in experiment [15] it was -0.0995 (inactive); in experiment [16], 0.113 (inactive). In addition, the composite z-score in [4] is 0.286 (inactive); in [10] it was -0.0622; in experiment [11], 0.665 (inactive); in experiment [12] it was 0.617.

`C=CCC(OC(C)=O)[C@@H]1[C@@H](N(Cc2ccc(-c3ccccc3)cc2)C(=O)c2cccc3ccccc23)c2cc(OCCCO)ccc2N1C(=O)Cc1ccc2ccccc2c1` (some centres undefined): the z-score in experiment [1] was 0.0989; in experiment [2], -0.456 (inactive); in [3], -0.144 (inactive); in experiment [5], 0.374 (inactive); in experiment [6], -0.611 (inactive); in experiment [7] it was 0.326 (inactive). Moreover, the z-score in [8] was -0.299 (inactive); in experiment [9], -0.187; in [13] it was -0.171; in [14], -1.26 (inactive); in [15], -0.8 (inactive); in [16], -0.493 (inactive). Further, the composite z-score is 0.0505 (inactive) in experiment [4], 0.18 in experiment [10], -0.366 (inactive) in [11] and 0.579 in experiment [12].

Take `COc1ccc(CCNC(=O)[C@@]2(Sc3ccc(C)cc3)CC(=O)N(Cc3cc(C(F)(F)F)cc(C(F)(F)F)c3)[C@@H]2c2ccc(CO)cc2I)cc1`: the z-score in experiment [1] was 0.872; in [2], -3.6 (inactive); in experiment [3] it was -2.46 (inactive); in experiment [5], 0.723 (inactive); in experiment [6], -1.33 (inactive); in [7] it was 0.232 (inactive). Also, the z-score was 0.214 (inactive) in [8]; -1.61 in experiment [9]; 0.725 in [13]; -2.57 (inactive) in experiment [14]; 0.261 (inactive) in experiment [15]; 0.688 (inactive) in experiment [16]. Further, the composite z-score in experiment [4] was -0.988 (inactive); in experiment [10] it was -0.291; in [11], 0.439 (inactive); in experiment [12] it was 0.858.

Regarding `Cc1ccc(S[C@]2(C(=O)NCc3ccccc3)CC(=O)N(C(C)C)[C@@H]2c2ccc(CO)cc2I)cc1`, the z-score is 0.059 in [1]; -1.93 (inactive) in experiment [2]; -1.63 (inactive) in experiment [3]; -0.0807 (inactive) in experiment [5]; -0.964 (inactive) in [6]; 0.484 (inactive) in experiment [7]. For the same molecule, the z-score in experiment [8] is 0.329 (inactive); in [9], -2.35; in [13] it was 0.257; in experiment [14] it was -2.88 (inactive); in experiment [15], 0.422 (inactive); in [16] it was 0.953 (inactive). Also, the composite z-score was -0.335 (inactive) in experiment [4], -0.253 in [10], 1.17 (inactive) in experiment [11] and 0.809 in experiment [12].

For the molecule `C=CCC(OC(C)=O)[C@@H]1[C@@H](N(Cc2cc3ccccc3o2)C(=O)c2ccc(C)cc2)c2cc(OCCCO)ccc2N1C(=O)Cc1ccc2ccccc2c1` (some centres undefined), the z-score in [1] was 0.85; in experiment [2], 0.0206 (inactive); in experiment [3] it was -0.589 (inactive); in experiment [5], -0.501 (inactive); in experiment [6], 0.554 (inactive); in [7], 0.964 (inactive). The z-score in experiment [8] was 1.08 (inactive); in experiment [9], 0.305; in experiment [13], -0.429; in [14], -1.45 (inactive); in experiment [15], 0.0151 (inactive); in experiment [16], 0.0749 (inactive). Also, the composite z-score in [4] was 0.507 (inactive); in experiment [10], 0.162; in experiment [11], -0.303 (inactive); in [12] it was -0.419.

For `COc1cc2c(cc1O)C(C)N(Cc1cc3c(cc1Br)OCO3)CC2` (centres undefined), the z-score in experiment [1] was -0.587; in [2], -0.272 (inactive); in [3], 0.297 (inactive); in [5], -0.351 (inactive); in experiment [6], 0.526 (inactive); in experiment [7] it was 0.553 (inactive). Further, the z-score is 0.0553 (inactive) in experiment [8]; 0.538 in [9]; -2.03 in [13]; -1.58 (inactive) in experiment [14]; -0.765 (inactive) in [15]; -1.06 (inactive) in experiment [16]. The composite z-score is -9.46 (active) in [4], -0.157 in [10], 1.5 (inactive) in experiment [11] and 0.291 in [12].

In the case of `O=C(O)[C@H](Cc1ccccc1)n1cc(-c2ccccn2)nn1`, the z-score in experiment [1] is 0.535; in experiment [2], -0.65 (inactive); in experiment [3] it was 0.365 (inactive); in [5] it was -0.476 (inactive); in [6] it was 0.911 (inactive); in experiment [7], -0.256 (inactive). Also, the z-score in [8] was 0.23 (inactive); in experiment [9] it was 0.373; in experiment [13] it was 0.214; in experiment [14] it was -0.876 (inactive); in [15], 0.721 (inactive); in experiment [16] it was 0.662 (inactive). Also, the composite z-score was -0.435 (inactive) in experiment [4], 0.122 in experiment [10], 0.355 (inactive) in experiment [11] and 0.32 in experiment [12].

`O=C1O[C@H](c2ccccc2)[C@H](c2ccccc2)N2[C@H]1[C@@H](C(=O)O)[C@]1(C(=O)Nc3ccccc31)[C@H]2c1ccc(O)cc1`: the z-score in [1] is -0.401; in [2], 0.671 (inactive); in experiment [3] it was 0.186 (inactive); in experiment [5], 1.53 (inactive); in [6] it was 0.473 (inactive); in experiment [7], 0.293 (inactive). Further, the z-score in [8] is -0.221 (inactive); in experiment [9], 0.494; in experiment [13], -0.0758; in [14], -5.84 (inactive); in experiment [15] it was 0.0422 (inactive); in experiment [16], -0.426 (inactive). The composite z-score is -1.66 (inactive) in [4], -0.237 in experiment [10], 0.624 (inactive) in [11] and 0.212 in [12].

On to `O=C(O)[C@]1(Cc2ccccc2)N=C(c2ccc(OCCCO)cc2)O[C@@H]1c1ccccc1`, for which the z-score in experiment [1] is 0.424; in [2] it was -1.13 (inactive); in [3], 0.723 (inactive); in experiment [5], -0.912 (inactive); in experiment [6], -0.002 (inactive); in experiment [7], 0.0717 (inactive). Moreover, the z-score in experiment [8] is 1.01 (inactive); in [9], 1.09; in experiment [13], 1.24; in experiment [14], -4.93 (inactive); in experiment [15] it was 0.282 (inactive); in experiment [16], 0.37 (inactive). Also, the composite z-score in [4] is 0.84 (inactive); in [10], -0.258; in experiment [11] it was -0.243 (inactive); in experiment [12] it was 0.48.

For the origin of these results see PubChem BioAssay.
